This is a sample that favours compounds with a hit; in the whole collection about 2.2% have one here.
HIF activator: HIF pathway transcriptional activation; AID 1910; activation, % at 7.5 µM (by protocol); U2OS HRE-luciferase reporter, luminescence; normalized: DMSO 0%, desferrioxamine 100%; actives 0.32% (n = 300,000);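 active = mean activation of at least 10% of the iron chelator positive control signal, with at least half of replicates also reaching 10%; inconclusive = mean and replicate majority disagree about reaching 10%; inactive = mean and most replicates under 10%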
CHT block: human CHT choline transport inhibition | actives 0.86% (n = 310,000) | Q9GZV3 | CHT-expressing cells, membrane potential dye, choline response; active compounds read low | B-score at 10 µM;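 active = B-score over 3 SD under the library average, and starting fluorescence ratio not unusually high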;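 also: choline stimulus applied at its EC90 after an EC20 pre-addition; B-score computed on integrated fluorescence ratio after choline addition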
Target sequence (Q9GZV3 whole entry, looked up): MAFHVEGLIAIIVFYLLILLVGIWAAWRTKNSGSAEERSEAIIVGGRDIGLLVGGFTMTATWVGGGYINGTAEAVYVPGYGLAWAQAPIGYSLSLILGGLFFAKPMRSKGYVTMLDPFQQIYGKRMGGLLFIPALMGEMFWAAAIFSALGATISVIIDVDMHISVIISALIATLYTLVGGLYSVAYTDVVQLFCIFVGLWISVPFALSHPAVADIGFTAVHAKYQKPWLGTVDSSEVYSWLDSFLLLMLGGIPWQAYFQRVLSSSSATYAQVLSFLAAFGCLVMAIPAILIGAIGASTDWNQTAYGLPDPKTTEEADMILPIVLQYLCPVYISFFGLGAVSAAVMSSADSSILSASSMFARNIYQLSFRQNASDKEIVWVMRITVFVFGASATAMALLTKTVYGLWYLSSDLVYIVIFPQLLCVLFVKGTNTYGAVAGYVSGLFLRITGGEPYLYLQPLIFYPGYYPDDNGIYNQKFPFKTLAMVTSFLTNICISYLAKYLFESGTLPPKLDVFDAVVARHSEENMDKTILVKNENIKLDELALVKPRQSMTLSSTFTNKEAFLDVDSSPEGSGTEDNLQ
CHT PAM: human CHT allosteric activation | CHT-expressing cells, membrane potential dye, choline EC20; active compounds read high; LV-AA mutant CHT in HEK293 cells | Q9GZV3 | B-score at 10 µM | actives 0.49% (n = 310,000) | AID 488977;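 active = initial fluorescence not abnormally high and integrated response B-score, plate-corrected, over 3 SD above library mean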
Platelet DG rel: modulates dense granule release in human platelets. AID 1663. inhibition, %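 (compounds screened at 7.5 µM in platelet-rich plasma)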. human platelet-rich plasma, SFLLRN dense granule ATP release, luminescence. actives 0.22% (n = 300,000);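 active = mean replicate score, as percent of positive control, at or above 50; inconclusive = mean below 50 but at least one replicate at or above 50; inactive = mean and every replicate below 50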
AI-2 QS modul: modulators of Vibrio harveyi AI-2 quorum sensing system; activity change, % at 7.5 µM; actives 0.4% (n = 300,000); Vibrio harveyi JMH597 AI-2 luminescence/OD600 ratio, 9 h; active compounds read low; strain lacks LuxN and CqsS sensors; 0 = neutral-control median; in the data active = activity change below about -75%, passing the limit was not always enough; inconclusive = no clear call, values can overlap the other calls;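 also: luminescence divided by OD600 gain over 9 h not by final OD600 alone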
VLA-4 inh: inhibition in a human VLA-4 binding assay; P13612; VLA-4 expressing cells, ligand binding flow cytometry; inhibition, % (about 7 µM as worked out from the volumes in the protocol); actives 0.2% (n = 330,000); AID 2557; in the data active = inhibition above about 50%
Large screens that a line does not name were inactive.

Cc1ccc2c(c1)C(c1ccccc1)N(C(=O)c1ccccc1[N+](=O)[O-])CC(=O)N2 (centres undefined)	none
COc1ccccc1OCC(=O)N/N=C/c1c(O)ccc2ccccc12	HIF activator 18
COc1ccc(N2CCN(c3cc(C)c4ccccc4n3)CC2)cc1	none
O=C(Nn1cnc2ccccc2c1=O)c1ccc(Br)cc1	none
CCCC1CC(C)(/C(C)=N\NC(N)=S)OC1=O (centres undefined)	CHT block -9.3
N#Cc1nc(-c2ccccc2Cl)oc1NCc1ccco1	AI-2 QS modul -80
Cc1ccc(OCCCCN2CCc3ccccc3C2)cc1	none
Cc1ccc(NC(=O)c2cc(S(=O)(=O)Nc3ccc(C)cc3)cs2)cc1	AI-2 QS modul -79.4
CC(Oc1ccc2c(-c3ccccc3)cc(=O)oc2c1)C(=O)NCCN1CCOCC1 (centres undefined)	none
Cn1c(=O)[nH]c(=O)c2c1nc(N1CCN(Cc3ccccc3)CC1)n2CCCc1ccccc1	none
COc1ccccc1NC(=O)Nc1ccc(CC#N)cc1	none
COc1cccc(-n2nnnc2S(C)(=O)=O)c1	AI-2 QS modul -87
CCN(CC)CCCNc1cc2n(c(=O)n1)CCc1cc(OC)c(OC)cc1-2	none
Cc1nc([N+](=O)[O-])c(Br)n1CC(=O)c1cccc([N+](=O)[O-])c1	none
COC(=O)c1nn(-c2ccc(-c3ccccc3)cc2)cc1O	Platelet DG rel 63.5
O=C1CN2NC(=S)N(c3ccccc3)C2=CN1c1ccc(Cl)cc1	none
Cc1ccc(NC(=O)CN(C)C(=O)c2ccc(Cl)nc2)cc1	none
C=CCN1C(=O)c2ccccc2Sc2ccc(C(=O)N3CCN(C)CC3)cc21	HIF activator 10
CCN(CC)c1ccc(/C=N/NC(=O)c2nnn(-c3nonc3N)c2C(C)C)c(O)c1	HIF activator 89
Cc1cc(NC(=O)CCSc2ccccc2)ccc1Br	AI-2 QS modul -86.7
COc1ccc(C(N)=O)c(OCC(=O)Nc2cc(C)on2)c1	none (no result: HIF activator, CHT block, CHT PAM, Platelet DG rel, AI-2 QS modul)
CCc1nnc(SCC(=O)NC2CC2)n1CC	none
N=c1c(C(=O)NC2CCCCC2)cc2c(=O)n3ccccc3nc2n1Cc1ccccc1	none
Cc1ccc2nc(-c3ccncc3)c(NC3CCCCC3)n2c1	HIF activator 452
O=c1cc(CSc2ccc(Cl)cc2)nc(-c2ccncc2)[nH]1	none
Nc1ccc(O)c(C(=O)O)c1	VLA-4 inh 51
CCOc1ccc(NC(=O)COc2ccc3c(c2)CCC3)cc1OC	none (no result: HIF activator, CHT block, CHT PAM, Platelet DG rel, AI-2 QS modul)
COc1ccc(S(=O)(=O)N2CCCCCC2)cc1NC(=O)CCCOc1ccccc1	none (no result: HIF activator, CHT block, CHT PAM, Platelet DG rel, AI-2 QS modul)
O=S1(=O)CC=C(CSC(=S)NC2CCS(=O)(=O)C2)C1 (centres undefined)	AI-2 QS modul -83
CN(C)C(=O)CSc1nc2ccccc2n1Cc1ccccc1	HIF activator 366.5
Cc1n[nH]c(C)c1Sc1ccccc1[N+](=O)[O-]	none
O=C(c1cccc(C(F)(F)F)c1)C1CCCN(C(=O)Cn2cncn2)C1 (centres undefined)	HIF activator 11
Cn1c(=O)[nH]c(=O)c2c1nc(N1CCCC1)n2CCCSc1nnnn1-c1ccccc1	none
COc1ccc(NC(=O)c2cc([N+](=O)[O-])ccc2O)cc1	Platelet DG rel 72
COc1cccc(/C=C2/C(=O)NN(c3ccc(Br)cc3)C2=O)c1O	CHT block -6.9
COc1cc(N/N=C/c2ccccc2O)ncn1	HIF activator 10
CCCC(c1nnnn1C1CCCCC1)N1CCN(C2CCCC2)CC1 (centres undefined)	none
Cc1ccc(Sc2ncccc2C(=O)O)cc1	AI-2 QS modul -80
COC(=O)C1=C(C)N(C)C(=S)NC1c1c(OC)ccc2ccccc12 (centres undefined)	none
CC1CCC(NC(=O)CN2C(=O)c3ccccc3S2(=O)=O)CC1 (centres undefined)	none (no result: HIF activator, CHT block, CHT PAM, Platelet DG rel, AI-2 QS modul)
O=C(Oc1ccc2c(=O)c(Oc3ccc4ccccc4c3)coc2c1)c1ccco1	AI-2 QS modul -82
Cc1ccc(CNC(=O)C2CCN(S(=O)(=O)c3ccc4c(c3)CC(C)N4C(=O)C3CCC3)CC2)o1 (centres undefined)	none
Cc1cccc(NC(=O)N2C3CCCC2CC(NC(=O)C(C)(C)C)C3)c1 (centres undefined)	none
CCc1ccc(OCC(=O)N/N=C(\C)c2ccc(O)cc2O)cc1	AI-2 QS modul -78.0
Cc1cccc(C)c1NC(=O)C[N+](C)(C)CC(O)COc1cccc2ccccc12 (centres undefined)	none
Cc1ccc(-c2c[n+](Cc3ccc(Cl)cc3)c3n2CCC3)cc1	none
CC(Oc1ccc2ccc(=O)oc2c1)C(=O)NCCN1CCOCC1 (centres undefined)	HIF activator 61
Cc1ccc(C)c(-c2cc(C(=O)Nc3cccc(C(=O)O)c3)c3ccccc3n2)c1	HIF activator 39.4
O=C(Cc1cccs1)N(Cc1cccs1)C1(C(=O)NC2CCCCC2)CCCCC1	none
CC1CCCN(Cc2ccc(OCc3ccccc3)cc2)C1 (centres undefined)	none
Cc1ccc(S(=O)(=O)/N=C2/NC(=O)/C(=C/c3ccncc3)S2)cc1	CHT block -5.34
CC(C)=CC(=O)N1CCC(n2nccc2NC(=O)CCc2ccccc2)CC1	none
COC(=O)Nc1ccc(=O)n(Cc2c(Cl)cccc2Cl)c1	HIF activator 174.9
Cc1ccc(NS(=O)(=O)c2ccc(-c3csc(C)n3)s2)c(C)c1	none
Cc1nonc1C(=O)N/N=C/c1ccc([N+](=O)[O-])o1	AI-2 QS modul -96
COc1ccc(-c2csc(NC(=O)c3ccccc3NS(=O)(=O)c3ccc(F)c(F)c3)n2)cc1	CHT block -8.4
CCc1ccc(/C=N/NC(=O)c2nnn(-c3nonc3N)c2CN2CCOCC2)cc1	Platelet DG rel 50
Cc1ccc(NC2CCCN(C(=O)c3ccoc3)C2)cc1C (centres undefined)	none
CCCCC(O)(c1ccc(CC)cc1)C(CN1CCOCC1)c1ccccc1 (centres undefined)	none
O=C1CCN(S(=O)(=O)c2ccccc2)CCN1CCOCc1ccc(F)cc1	none
COc1cccc(C(=O)NCC(c2ccco2)N2CCc3ccccc3C2)c1 (centres undefined)	none
CCN1CN(CCc2ccccc2)CNC1=S	HIF activator 270
Cc1nonc1C(=O)N/N=C/c1ccc(O)cc1O	Platelet DG rel 96, AI-2 QS modul -88
COc1ccc(CC(=O)Nc2ccccc2Oc2ccccc2)cc1	CHT block -6.2
O=C(Nc1nnc(-c2cccs2)o1)c1cccc(F)c1	AI-2 QS modul -85
O=C(Nc1cccc(Cl)c1)Nc1csc([N+](=O)[O-])c1	AI-2 QS modul -91.3
Cc1ccc(CNC(=O)CN(C)S(=O)(=O)c2ccc3c(c2)n(C)c(=O)c(=O)n3C)cc1	none
O=C(Cc1cccs1)NNC(=S)NC(=O)c1ccco1	AI-2 QS modul -83.8
COc1ccc2nc(C)cc(Nc3ccc(C(=O)O)cc3)c2c1	none
